LASV entry inh = Lassa virus entry inhibition | Potency, µM (top dose mostly 37.9 µM), hits mostly inhibitors | actives 1.2% (n = 300,000) | Lassa virus pseudotype entry inhibition, cell reporter; calls by dose curve; tested in HEK293 cells; note: nearly all actives have a fitted effect of over 50% in size
FMDV inh = blocks foot and mouth disease virus. FMDV antiviral cell-based qHTS. Potency, µM (highest dose often 57.9 µM), most hits filed as inhibitors. actives 1.2% (n = 410,000); calls by dose curve; tested in HEK293T cells; note: read-out not given here; nearly all actives have a fitted effect of over 45% in size
HCV inh = inhibitors of hepatitis C virus infection; Huh7.5.1 HCVcc-Cre infection, luciferase reporter, 44 h; Potency, µM (top dose mostly 41.8 µM), hits mostly inhibitors; actives 3.4% (n = 340,000); AID 651820
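Luciferase read-out (15 sec integration) after a 15 min room-temperature substrate step quantifies HCVcc-Cre infection. Cells, 1,000 per well, had compound added 4 h post-plating, then virus at ~0.5 moi, and were cultured 44 h.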
RE007 growth inh = less growth of the S. pombe RE007 Vpr strain | S. pombe RE007 Vpr strain, BacTiter-Glo ATP luminescence, 24 h | Potency, µM (titrated, usually from 92.2 µM), actives largely listed as inhibitors | actives 0.21% (n = 360,000); active = well fitted falling curve with a large enough effect; inconclusive = small, poorly fitted or top-dose-only effect; inactive = no such curve, though single readings can be large or run the other way; note: nearly all actives have a fitted effect of over 50% in size
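Fission yeast strain RE007, carrying one chromosomally integrated HIV-1 vpr copy, was seeded at OD 0.01 in PMG+AL medium with 23 nL pinned compound. After 24 h at 30 °C and 99% humidity, viability was read by BacTiter-Glo luminescence.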
MARV entry inh = Marburg virus entry inhibition; Marburg virus pseudotyped entry inhibition, cell reporter; actives 1.8% (n = 300,000); Potency, µM (doses to about 37.8 µM), most hits filed as inhibitors; calls by dose curve; tested in HEK293 cells
Sm TGR block = blocks Schistosoma mansoni thioredoxin glutathione reductase; Q962Y6; purified TGR, DTNB reduction, TNB absorbance 405 nm; Potency, µM (doses to about 114 µM), most hits filed as inhibitors; actives 3% (n = 360,000); AID 485364; note: nearly all actives have a fitted effect of over 60% in size
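Kinetic colorimetric format: TGR-catalysed, NADPH-driven DTNB reduction monitored via TNB absorbance. Enzyme dispensed at 20 nM; compound exposure 15 min at room temperature before reaction start.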
A number is an active result; – = inactive; ? = inconclusive; · = no result given; [ ] = another dose, or the depositor's remark. An excerpt weighted towards active compounds, which were near 7.2% of everything screened. Unless noted, calls come from the whole dose curve; as a rule, active = well fitted curve in the direction sought with a large enough effect; inconclusive = small, poorly fitted or top-dose-only effect, or another doubt; inactive = no such curve, though single readings can be large; an effect the other way counts as inactive or inconclusive.

SMILES	LASV entry inh	FMDV inh	HCV inh	RE007 growth inh	MARV entry inh	Sm TGR block
CCC(C)Nc1sc(S(=O)(=O)CC)nc1S(=O)(=O)c1ccc(C)cc1 (configuration not stated)	–	–	·	·	–	–
COc1cc(NC(=O)c2cc(-c3ccc(Cl)c(Cl)c3)on2)cc(OC)c1OC	?	–	·	·	–	–
CCC(=O)N1c2ccccc2CC1C(=O)NCCc1ccccc1Cl (configuration not stated)	–	–	·	·	·	–
N#Cc1cccc(-c2nc3cnc(Nc4ccccc4)nc3n(C[C@H]3CCCO3)c2=O)c1	·	–	·	·	·	·
NC(=O)N\N=C/C=C/C=C/c1ccc(F)cc1	?	–	–	–	–	25µM
C=CCNc1nc2c(c(=O)n(C)c(=O)n2C)n1CC	·	–	–	–	·	–
COc1ccccc1Nc1nc(N)nc(CCl)n1	?	–	4.5µM	–	–	28µM
CC(=O)Nc1sc2c(c1CN1CCN(c3ccc(F)cc3)CC1)CCCC2	?	?	?	–	10µM	–
O=C(CCSc1nc(-c2ccco2)cc(C(F)(F)F)n1)N1CCCc2ccccc21	–	?	?	–	?	40µM
OCCC1CN(Cc2ccccc2O)CCN1CCCc1ccccc1 (configuration not stated)	·	–	–	–	·	–
c1ccc(C2c3[nH]c4ccccc4c3CCN2Cc2cccn2-c2ccccn2)nc1 (configuration not stated)	·	–	?	–	·	50µM
O=C(CSc1n[nH]c(-c2ccccc2)n1)N1CCN(c2ccccc2F)CC1	–	–	·	·	·	–
O=C(Nc1ccc(Cc2ccncc2)cc1)C1CCC(N2C(=O)C3C4C=CC(C5CC45)C3C2=O)CC1 (configuration not stated)	?	14µM	8.9µM	–	?	–
O=[N+]([O-])c1ccc(-c2csc(NN=C3CCCC3)n2)cc1	–	–	8.9µM	–	?	–
Cc1ccc(N(CC(=O)Nc2ccc(Br)cc2)S(=O)(=O)c2cccs2)cc1	–	–	·	·	–	–
CCN(CC)S(=O)(=O)c1ccc(C(=O)Nc2ccc(Cc3ccncc3)cc2)cc1	?	?	3.2µM	–	?	–
CCC(=O)N1CCc2cc(S(=O)(=O)CCC(=O)N3CCN(c4ccccc4Cl)CC3)ccc21	–	–	·	·	–	–
O=C(CC1SC(N2CCOCC2)=NC1=O)Nc1ccccc1Cl (configuration not stated)	·	–	–	–	·	44.7µM
Cc1ccc(S(=O)(=O)N2[C@H](CC(=O)c3ccc(F)cc3)OC[C@@H]2C(C)C)cc1	·	–	·	–	·	·
CC(C)(C)c1ccc(C(=O)N2CCN(Cc3cc(=O)n4nc(-c5ccccc5F)sc4n3)CC2)cc1	–	–	·	·	·	–
COc1cc2c(cc1OC)C(COc1ccc([N+](=O)[O-])cc1)N(C(C)=O)CC2 (configuration not stated)	·	?	10µM	–	·	–
CCCc1cc(=O)[nH]c(SCc2nc(-c3ccc(OCC)cc3)no2)n1	–	–	·	·	·	–
COc1cc2c(cc1OC)C(COc1ccc3c(C)cc(=O)oc3c1)N(C(=O)c1cccc(C)c1)CC2 (configuration not stated)	–	–	·	·	–	–
N#Cc1cccc2c1-c1ccccc1/C2=N/NC(N)=S	?	35µM	13µM	–	?	–
Cc1ccc(NC(=O)C2CCCN(S(=O)(=O)c3ccc4[nH]c(=O)ccc4c3)C2)cc1Cl (configuration not stated)	–	–	·	·	·	–
SMILES	LASV entry inh	FMDV inh	HCV inh	RE007 growth inh	MARV entry inh	Sm TGR block
O=C(c1cn(-c2ccccc2)nc1-c1ccccc1)N1CCOCC1	–	–	–	–	–	–[11.4 µM]
Cc1cc(S(=O)(=O)NCc2nc(N3CCCC3)c3cc(Cl)ccc3n2)c(C)s1	·	–	·	·	·	·
Cc1cccc(Cn2cc(S(=O)(=O)c3ccc(Cl)cc3)c(=O)c3cc4c(cc32)OCO4)c1	–	–	·	·	–	–
O=[N+]([O-])c1ccc(/C=N/Nc2nc(N3CCCCC3)nc(N3CCCCC3)n2)o1	?	–	14µM	–	21µM	–
Cc1noc(C)c1S(=O)(=O)N(C)C[C@H]1Oc2ccc(NS(=O)(=O)c3cn(C)cn3)cc2C(=O)N([C@H](C)CO)C[C@@H]1C	·	–	3.5µM	–	·	·
COc1ccc(C2=NOC3(CC(=O)N(c4ccc(F)cc4)C3=O)C2)cc1 (configuration not stated)	–	–	–	–	–	20µM
CS(=O)(=O)c1ccc(C(=O)NCCN2C(=O)S/C(=C\c3cccnc3)C2=O)cc1[N+](=O)[O-]	21µM	28µM	?	–	10µM	8.9µM
S=C(NCc1ccco1)Nc1cc(Cl)c(Cl)cc1Cl	–	–	25µM	–	–	–

Source: PubChem (National Center for Advancing Translational Sciences (NCATS))
